In PubChem BioAssay (EPA / NIEHS):
Active and inactive are the calls of the source. The calls were made as follows: active = hit-call score of the fitted dose curve at least 0.9, where 1 is the maximum; inactive = score below 0.9.

Each compound was assayed on ABC Transporter (ABCC3), ABCC3 (gene 8714) (assay: LTEA_HepaRG_ABCC3: Life Technologies and Expression Analysis (LTEA) Assay for ABC Transporter (ABCC3) using HepaRG (AID 2283462)). Conditions: mRNA level, 48 h; actives raise or lower the signal.
Procedure, shortened: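 HepaRG cells in serum-free induction medium were exposed for 48 h in duplicate to 8-point half-log concentrations topping at 100 uM in 0.5% DMSO. ABCC3 mRNA was measured by qRT-PCR normalized to ACTB, GAPDH and POLR2A, with bidirectional fitting versus DMSO.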

Row | Structure (SMILES) | outcome | AC50
1 | Cc1nc(C)nc(N2C[C@@H](C)N(c3ccnc([C@@H](C)O)n3)[C@@H](C)C2)n1 | inactive | –
2 | O=C(O)Cc1ccccc1Nc1c(Cl)cccc1Cl | inactive | –
3 | NCCO | inactive | –
4 | COc1ccc(S(=O)(=O)N2C(=O)[C@@](c3ccccc3OC)(N3C[C@H](O)C[C@H]3C(=O)N(C)C)c3cc(Cl)ccc32)c(OC)c1 | – | 50 µM (active)
5 | Cc1ccc(C(C)C)c(O)c1 | inactive | –
6 | CN1CCCC1=O | inactive | –
7 | NCC1(Cc2noc(=O)[nH]2)CCCCC1 | inactive | –
8 | Cc1oc(-c2ccccc2)nc1CCOc1cccc2c1ccn2CCC(=O)O | inactive | –
9 | COc1ccc(C)cc1N | inactive | –
10 | CCOC(=O)CCC(=O)OCC | inactive | –
11 | Cc1cc(NC(=O)C(=O)O)cc(C)c1Oc1ccc(O)c2c1CCC2 | inactive | –
12 | CC(=O)OCCOCCOCCOC(C)=O | inactive | –
13 | CCCCCCC(=O)OCC | inactive | –
14 | CC1(C)NC(=O)NC1=O | inactive | –
15 | Nc1ccc(S(=O)(=O)c2ccc(N)cc2)cc1 | inactive | –
16 | C[C@]12C=CC(=O)C=C1CC[C@@H]1[C@@H]2C(=O)C[C@@]2(C)[C@H]1CC[C@]2(O)C(=O)CO | inactive | –
17 | CCCCCCCCCCO | inactive | –
